According to PubChem BioAssay (NCATS):
Results filed as inconclusive are left out. Active and inactive are the calls of the source. Calls come from the whole dose curve; as a rule, active = well fitted cell-killing curve with a large enough effect; inconclusive = small, poorly fitted or top-dose-only effect, or effect the other way; inactive = flat fitted curve, though single readings scatter. Where a SMILES comes first, the peptide text is derived from it. Bridges are numbered along the chain shown (N, C = ends). [ ]: non-standard residue; d: D form. The star is where a group is joined. X1 = CCC(C)C(N)C1=NC(C(=O)*)CS1; dOrn = NCCC[C@@H](N)C(=O)O

Columns and labels:
Assay in all cases: Primary qHTS to identify gynecologic anti-cancer compounds using libraries of approved drugs and bioactive compounds (AID 1345084); note: nearly all actives have a fitted effect of over 55% in size
C33A = conditions: Gynecologic cancer cell panel viability, ATPlite luminescence, 48 h; series mostly up to 57.5 µM
How it was run: (§1)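 48 h compound exposure at 37 C, 5% CO2; five-point qHTS. ATPlite luminescence readout of cell ATP.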

CAOV3 = conditions: Gynecologic cancer cell panel viability, ATPlite luminescence, 48 h; series mostly up to 57.5 µM
How it was run: as §1

CASKI = conditions: Gynecologic cancer cell panel viability, ATPlite luminescence, 48 h; series mostly up to 57.5 µM
How it was run: as §1

Es-2 = conditions: Gynecologic cancer cell panel viability, ATPlite luminescence, 48 h; series mostly up to 57.5 µM
How it was run: as §1

HeLa = conditions: Gynecologic cancer cell panel viability, ATPlite luminescence, 48 h; series mostly up to 57.5 µM
How it was run: as §1

Hek293T = conditions: Gynecologic cancer cell panel viability, ATPlite luminescence, 48 h, control line for the selectivity index; series mostly up to 57.5 µM
How it was run: as §1

JEG-3 = conditions: Gynecologic cancer cell panel viability, ATPlite luminescence, 48 h; series mostly up to 57.5 µM
How it was run: as §1

OV90 = conditions: Gynecologic cancer cell panel viability, ATPlite luminescence, 48 h; series mostly up to 57.5 µM
How it was run: as §1

PA-1 = conditions: Gynecologic cancer cell panel viability, ATPlite luminescence, 48 h; series mostly up to 57.5 µM
How it was run: as §1

SKOV3 = conditions: Gynecologic cancer cell panel viability, ATPlite luminescence, 48 h; series mostly up to 57.5 µM
How it was run: as §1

Tov-21-G = conditions: Gynecologic cancer cell panel viability, ATPlite luminescence, 48 h; series mostly up to 57.5 µM
How it was run: as §1

Tov112D = conditions: Gynecologic cancer cell panel viability, ATPlite luminescence, 48 h; series mostly up to 57.5 µM
How it was run: as §1
% is set by controls: 0 for no effect and ±100 for the full control effect.

CC(C)c1ccc(CC(=O)N2CCC[C@@H](c3cccc(OC(C)(C)C(=O)O)c3)C2)cc1
inactive: Potency (C33A) | Potency (CAOV3) | Potency (CASKI) | Potency (Es-2) | Potency (HeLa) | Potency (Hek293T) | Potency (JEG-3) | Potency (OV90) | Potency (PA-1) | Potency (SKOV3) | Potency (Tov-21-G) | Potency (Tov112D)

CC1=C2[C@@H]([C@H](C)CC[C@H]2/C=C(\C)C(=O)O)[C@H](O)C1
inactive: Potency (C33A) | Potency (CAOV3) | Potency (CASKI) | Potency (Es-2) | Potency (HeLa) | Potency (Hek293T) | Potency (JEG-3) | Potency (OV90) | Potency (PA-1) | Potency (SKOV3) | Potency (Tov-21-G) | Potency (Tov112D)

O=C(O[C@@H]1O[C@H](CO)[C@@H](O)[C@H](O)[C@H]1O)c1c(O)cc(O)cc1/C=C/c1ccccc1
inactive: Potency (C33A) | Potency (CAOV3) | Potency (CASKI) | Potency (Es-2) | Potency (HeLa) | Potency (Hek293T) | Potency (JEG-3) | Potency (OV90) | Potency (PA-1) | Potency (SKOV3) | Potency (Tov-21-G) | Potency (Tov112D)

COC1=CC(=O)O[C@@H](CCc2ccccc2)[C@@H]1O
inactive: Potency (C33A) | Potency (CAOV3) | Potency (CASKI) | Potency (Es-2) | Potency (HeLa) | Potency (Hek293T) | Potency (JEG-3) | Potency (OV90) | Potency (PA-1) | Potency (SKOV3) | Potency (Tov-21-G) | Potency (Tov112D)

CC(=O)c1c(O)cc2cccc3c2c1CC(C)(O)O3 (stereo unspecified)
inactive: Potency (C33A) | Potency (CAOV3) | Potency (CASKI) | Potency (Es-2) | Potency (HeLa) | Potency (Hek293T) | Potency (JEG-3) | Potency (OV90) | Potency (PA-1) | Potency (SKOV3) | Potency (Tov-21-G) | Potency (Tov112D)

CC(=O)N1CCN(NC(=O)c2ccc(F)cc2)CC1
inactive: Potency (C33A) | Potency (CAOV3) | Potency (CASKI) | Potency (Es-2) | Potency (HeLa) | Potency (Hek293T) | Potency (JEG-3) | Potency (OV90) | Potency (PA-1) | Potency (SKOV3) | Potency (Tov-21-G) | Potency (Tov112D)

C=CC1(C)CC(OC(=O)C(=C)C(O)COC(C)=O)C(C(=C)C(=O)OC)C(O)C1C(=C)CO (stereo unspecified)
inactive: Potency (C33A) | Potency (CAOV3) | Potency (CASKI) | Potency (Es-2) | Potency (HeLa) | Potency (Hek293T) | Potency (JEG-3) | Potency (OV90) | Potency (PA-1) | Potency (SKOV3) | Potency (Tov-21-G) | Potency (Tov112D)

CC1NC(=O)C(Cc2c[nH]c3ccccc23)NC1=O (stereo unspecified)
inactive: Potency (C33A) | Potency (CAOV3) | Potency (CASKI) | Potency (Es-2) | Potency (HeLa) | Potency (Hek293T) | Potency (JEG-3) | Potency (OV90) | Potency (PA-1) | Potency (SKOV3) | Potency (Tov-21-G) | Potency (Tov112D)

C=C1C(O[C@@H]2O[C@H](CO)[C@@H](O)[C@H](O)[C@@H]2O)CC2C(C)(C)C(O)CCC2(C)C1CC/C(C)=C\CO (stereo partly specified)
inactive: Potency (C33A) | Potency (CAOV3) | Potency (CASKI) | Potency (Es-2) | Potency (HeLa) | Potency (Hek293T) | Potency (JEG-3) | Potency (OV90) | Potency (PA-1) | Potency (SKOV3) | Potency (Tov-21-G) | Potency (Tov112D)

CCC(C)C(N)C1=NC(C(=O)N[C@@H](CC(C)C)C(=O)N[C@H](CCC(=O)O)C(=O)N[C@H](C(=O)N[C@H]2CCCCNC(=O)[C@H](CC(N)=O)NC(=O)[C@@H](CC(=O)O)NC(=O)[C@H](Cc3cnc[nH]3)NC(=O)[C@@H](Cc3ccccc3)NC(=O)[C@H]([C@@H](C)CC)NC(=O)[C@@H](CCCN)NC2=O)[C@@H](C)CC)CS1 (stereo partly specified) (X1-L[dE]IK[dOrn]I[dF]H[dD]N; lactam 4-C)
inactive: Potency (C33A) | Potency (CAOV3) | Potency (CASKI) | Potency (Es-2) | Potency (HeLa) | Potency (Hek293T) | Potency (JEG-3) | Potency (OV90) | Potency (PA-1) | Potency (SKOV3) | Potency (Tov-21-G) | Potency (Tov112D)

C[C@@H]1O[C@@H](O[C@H]2[C@H](OC(=O)C34CCC(C)(C)CC3C3=CCC5C6(C)CC(O)C(O[C@@H]7O[C@H](CO)[C@@H](O)[C@H](O)[C@H]7O)C(C)(C(=O)O)C6CCC5(C)C3(CO)CC4)O[C@H](C)[C@H](O)[C@@H]2O)[C@H](O)[C@H](O)[C@H]1O[C@@H]1OC[C@@H](O)[C@H](O)[C@H]1O (stereo partly specified)
inactive: activity change, negative = cytotoxicity (C33A) 7.58% [at 11.6 µM] | activity change, negative = cytotoxicity (CAOV3) 18.2% [at 11.6 µM] | activity change, negative = cytotoxicity (CASKI) 8.6% [at 11.6 µM] | activity change, negative = cytotoxicity (Es-2) 0.101% [at 11.6 µM] | activity change, negative = cytotoxicity (HeLa) 10.9% [at 11.6 µM] | activity change, negative = cytotoxicity (Hek293T) 7.78% [at 11.6 µM] | activity change, negative = cytotoxicity (JEG-3) 4.58% [at 11.6 µM] | activity change, negative = cytotoxicity (OV90) 3.81% [at 11.6 µM] | activity change, negative = cytotoxicity (PA-1) 8.42% [at 11.6 µM] | activity change, negative = cytotoxicity (SKOV3) 7.96% [at 11.6 µM] | activity change, negative = cytotoxicity (Tov-21-G) 2.58% [at 11.6 µM] | activity change, negative = cytotoxicity (Tov112D) 2.79% [at 11.6 µM]

C=CC1C(O[C@@H]2O[C@H](CO)[C@@H](O)[C@H](O)[C@H]2O)OC=C(C(=O)OC)C1CC(=O)O (stereo partly specified)
inactive: Potency (C33A) | Potency (CAOV3) | Potency (CASKI) | Potency (Es-2) | Potency (HeLa) | Potency (Hek293T) | Potency (JEG-3) | Potency (OV90) | Potency (PA-1) | Potency (SKOV3) | Potency (Tov-21-G) | Potency (Tov112D)

C[C@@H]1O[C@@H](O[C@H]2[C@H](O)[C@@H](C(=O)O)O[C@@H](O[C@H]3CC[C@@]4(C)C(CC[C@]5(C)C4CC=C4C6CC(C)(C)CC[C@]6(C(=O)O)CC[C@]45C)C3(C)C)[C@@H]2O[C@@H]2O[C@H](CO)[C@@H](O)[C@H](O)[C@H]2O)[C@H](O)[C@H](O)[C@H]1O (stereo partly specified)
inactive: activity change, negative = cytotoxicity (C33A) 0.0448% [at 11.6 µM] | activity change, negative = cytotoxicity (CAOV3) 1.71% [at 11.6 µM] | activity change, negative = cytotoxicity (CASKI) -2.17% [at 11.6 µM] | activity change, negative = cytotoxicity (Es-2) 0.67% [at 11.6 µM] | activity change, negative = cytotoxicity (HeLa) 6.77% [at 11.6 µM] | activity change, negative = cytotoxicity (Hek293T) -9.05% [at 11.6 µM] | activity change, negative = cytotoxicity (JEG-3) -1.5% [at 11.6 µM] | activity change, negative = cytotoxicity (OV90) -2.55% [at 11.6 µM] | activity change, negative = cytotoxicity (PA-1) -11.5% [at 11.6 µM] | activity change, negative = cytotoxicity (SKOV3) -1.84% [at 11.6 µM] | activity change, negative = cytotoxicity (Tov-21-G) 0.088% [at 11.6 µM] | activity change, negative = cytotoxicity (Tov112D) 0.16% [at 11.6 µM]
